# Reference: PubChem BioAssay AID602441 (National Center for Advancing Translational Sciences (NCATS), 2012)
# Fewer than 10 of roughly 1,300 compounds were called active. Another 9% or so got no clear call; they are omitted. Calls follow the shape of the dose curve; as a rule, active = well fitted curve in the direction sought with a large enough effect; inconclusive = small, poorly fitted or top-dose-only effect, or another doubt; inactive = no such curve, though single readings can be large or run the other way. The list is a sample of the results. Where a call stands in place of a potency, no number is given.
# Experiment: qHTS for antagonists of the Thyroid Stimulation Hormone Receptor: Hit Validation in Parental Cell Line
# Settings: parental HEK293 cells lacking TSHR, counter-screen; series mostly up to 56.9 µM
# Description: The thyroid-stimulating hormone receptor (TSHR) is a member of the 7 trans-membrane-spanning receptor (7TMR) family of cell surface receptors. TSHR-mediated hyperthyroidism is important in thyroid pathology. The development of small molecule antagonists of TSHR may lead to therapeutic approaches for TSHR-mediated hyperthyroidism caused by constitutively activating mutations or stimulating auto-antibodies associated with Graves' disease. Graves' disease is the leading cause of hyperthyroidism and is caused by autoantibodies that stimulate TSHR (TsAbs) causing thyroid growth and unregulated overproduction of thyroid hormones and existing treatments have liabilities (agranulocytosis). In addition, TSHRs are known to be expressed in multiple extrathyroidal tissues including bone, brain, kidney, testis, fat and cells of the immune system but the role of the TSHR in these tissues is not clear. Therefore, TSHR antagonists/inverse agonists could be used as probes of extrathyroidal TSHR function. Finally, TSHR inverse agonists, which are a subclass of antagonists that inhibit agonist-independent (or basal or constitutive) TSHR signaling, could be used to inhibit TSH-independent signaling in patients with recurrent or metastatic thyroid cancer who are receiving thyroid hormone to suppress TSH.
# In collaboration between scientist from the NCGC and the NIDDK, a miniaturized HTRF high-throughput screen was developed. It's a cell based assay, where an anti cAMP antibody contains a fluorescent cryptate tag (excitation 337 nm; emission 620 nm) and the acceptor is cAMP-d2 (excitation 620 nm; emission 665 nm). When antibody and cAMP-d2 interact and are excited by a 337 nm light, a FRET occurs resulting in emission at 665 nm. The assay is competition between cAMP-d2 and cAMP (from the cell lysate). The homogeneous protocol allows for one step dispense after stimulation that is automation friendly. This is a hit validation assay in a counterscreen using parental HEK 293 cells lines.
# NIH Chemical Genomics Center [NCGC]
# NIH Molecular Libraries Probe Centers Network [MLPCN]
# Assay Provider: Marvin Gershengorn, NIDDK
# An anti cAMP antibody contains a fluorescent cryptate tag (excitation 337 nm; emission 620 nm) and the acceptor is cAMP-d2 (excitation 620 nm; emission 665 nm). When antibody and cAMP-d2 interact and are excited by a 337 nm light, a FRET occurs resulting in emission at 665 nm. The assay is competition between cAMP-d2 and cAMP (from the cell lysate). The homogeneous protocol allows for one step dispense after stimulation that is automation friendly. This assay uses parental HEK-EM 293 cells
row,Structure (SMILES),Potency
1,O=C(c1ccco1)N1CCN(c2ncnc3c2nnn3Cc2ccccc2Cl)CC1,inactive
2,COc1ccc(C)cc1-n1nnnc1SCc1cc(=O)n2cc(C)ccc2n1,inactive
3,Cc1ccc(-c2csc(NC(=O)c3ccc4c(=O)n5c(nc4c3)CCCCC5)n2)cc1,inactive
4,CC(Oc1ccc(Cl)cc1Cl)C(=O)Nc1cccnc1 (stereo not drawn),inactive
5,CCc1nnc(NC(=O)c2ccc(Cl)c(S(=O)(=O)N3CCc4ccccc43)c2)s1,inactive
6,Cc1ccc(OC(F)F)c(NC(=O)Nc2cccc(C(F)(F)F)c2)c1,inactive
7,Cc1nn(CCCC(=O)Nc2cc(Oc3ccccc3)cc([N+](=O)[O-])c2)c(C)c1[N+](=O)[O-],inactive
8,O=c1cc(-c2ccccc2)nc2c(-c3ccccc3)c(C(F)(F)F)[nH]n12,inactive
9,COc1ccc(CN(C)C(=O)COC(=O)c2cnc(Cl)c(Cl)c2)cc1,inactive
10,O=C(Nc1ccc2oc(-c3ccccc3F)nc2c1)c1ccc2c(c1)OCCO2,inactive
11,COc1ccc(-c2sc3ccc(N4CCOCC4)cc3c2C#CCO)cc1,inactive
12,O=c1[nH]c(-c2ccccc2F)nc2c1sc(=S)n2Cc1ccccc1,inactive
13,O=C1c2ccccc2C(=O)N1CCCCSc1nnnn1-c1ccccc1,inactive
14,CCc1noc(C)c1C(=O)Oc1ccc(N(C)S(=O)(=O)c2ccc(C)cc2)cc1,inactive
15,O=C(c1cc(COc2cccc3cnccc23)on1)N1CCCC(CCCO)C1 (stereo not drawn),inactive
16,COc1ccc(C2=NS(=O)(=O)N(C)C(C(=O)Nc3ccc4c(c3)OCO4)=C2)cc1OC,inactive
17,COc1ccc(CCNc2ncnc3sc(C)cc23)cc1OC,inactive
18,COc1ccc(N2CCN(C(=O)c3ccccc3N(C)S(=O)(=O)c3ccccc3)CC2)cc1,inactive
19,COc1ccccc1NS(=O)(=O)c1cc(NC(=O)c2ccc3c(c2)OCCO3)ccc1C,inactive

row,Structure (SMILES),Potency
1,CCOc1ccc2nc(NC(=O)c3ccc(OCC4CCCO4)cc3)sc2c1 (stereo not drawn),inactive
2,CC(C)(C)c1ccc(C(=O)CC(Sc2ccc(Cl)cc2)C(=O)O)cc1 (stereo not drawn),inactive
3,Cc1ccc(CSc2nnc(SCC(=O)N/N=C/c3c(C)nn(-c4ccccc4)c3C)s2)cc1,inactive
4,CS(=O)(=O)c1ccc(C(=O)OCC(=O)NC(=O)C2CCCCC2)cc1[N+](=O)[O-],inactive
5,CC(C)(C)c1cc2nc3c(c(=O)n2[nH]1)CN(Cc1ccccc1)C3=O,inactive
6,Cc1cc(NC(=O)c2cc(-c3ccco3)on2)nn1Cc1ccc(Cl)cc1,inactive
7,O=[N+]([O-])c1ccc(S(=O)(=O)c2ccccc2)nc1,inactive
8,Cc1cc(C)c(S(=O)(=O)c2c(C)cccc2C)c(Cl)n1,inactive
9,CC1CC(C)CN(C(=O)c2ccc3c(=O)n(Cc4ccc5c(c4)OCO5)c(=S)[nH]c3c2)C1 (stereo not drawn),inactive
10,CCCOc1ccc(CSc2nc3ccccc3[nH]2)cc1,inactive
11,N#C/C(=C\c1ccc(Oc2ccc(C(F)(F)F)cc2[N+](=O)[O-])cc1)c1nc2ccccc2[nH]1,inactive
12,Cc1ccccc1CS(=O)(=O)c1ncc(Cl)c(C(=O)Nc2ccc(F)cc2)n1,inactive
13,N#CC(C#N)=C1C=CC=CN1/C(=C\c1ccco1)C(=O)c1ccccc1,inactive
14,COc1cc(/C=C(\C#N)c2nc3ccccc3s2)cc([N+](=O)[O-])c1O,inactive
15,CN(c1ccc(OCC(=O)Nc2nc3ccccc3s2)cc1)S(=O)(=O)c1ccccc1,inactive
16,Cc1cc2cc(CCNC(=O)c3ccc(S(=O)(=O)N4CCCC4)cc3)c(=O)[nH]c2cc1C,inactive
17,Cc1ccc(C2(c3ccc(C)cc3)CC2C(=O)Nc2ccc([N+](=O)[O-])cc2O)cc1 (stereo not drawn),inactive
18,CCOC(=O)c1c(NC(=O)/C=C/C(=O)O)sc(C)c1-c1ccc(F)cc1,inactive
19,COc1ccc(-c2csc(NC(=O)c3ccccc3NS(=O)(=O)c3ccc(C)cc3)n2)cc1,inactive
